# PubChem BioAssay (NCATS)
# Where “and” joins values, the source holds several entries; their conditions need not be identical. Equal entries are not always repeated. Inconclusive results are not listed. Calls of active or inactive are those of the source. Unless noted, calls follow the shape of the dose curve; as a rule, active = well fitted curve in either direction with a large enough effect (not every such curve was filed as active); inconclusive = small, poorly fitted or top-dose-only effect, or another doubt; inactive = flat fitted curve, though single readings scatter.
# Assays:
# [1] = AP1 Signaling Pathway (AID 357); details: ME-180 AP-1-bla reporter, EGF-induced, beta-lactamase ratio, 5 h;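 also: ME-180 reporter cells stimulated with EGF at its EC50 level; % is scaled to controls: 0 for no effect and ±100 for the full control effect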
# Summary of the method: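 Modulation of EGF-driven AP-1 transcription was assessed with a beta-lactamase reporter in ME-180 cells. Compound and EC50 EGF were co-incubated 5 hours at 37 °C before 2.5-hour CCF4 loading at room temperature and dual-emission reading.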
# [2] = NFAT Signaling Pathway (AID 444); details: Jurkat NFAT-bla M1, carbachol, beta-lactamase ratio, 5 h;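 also: carbachol stimulus at about its EC50 of 1 µM final; % is scaled to controls: 0 for no effect and ±100 for the full control effect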
# Summary of the method: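 Jurkat cells with NFAT-driven β-lactamase reporter and co-expressed M1 receptor, stimulated with carbachol (final 1 uM, ~EC50), compound titration, 5 h at 37 °C. CCF4 loaded 1 h at RT; 460/530 nm ratio gave %activity and AC50.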
# [3] = Stat Signaling Pathway (AID 446); details: ME-180 (cervical carcinoma) SIE beta-lactamase reporter, IL-6 stimulated, 5 h;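 also: ME-180 cervical cancer cells given 40 pM IL-6 alongside compound; SIE-controlled beta-lactamase reporter measured as 460/530 nm FRET emission ratio; % is scaled to controls: 0 for no effect and ±100 for the full control effect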
# Summary of the method: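 IL-6/STAT signaling read in ME-180 cells via an SIE beta-lactamase reporter. Stimulus was 40 pM IL-6 (its AC50) for 5 hrs, so both activation and inhibition register.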
# [4] = target: Glucocorticoid receptor (Homo sapiens) (UniProt P04150); assay: GR-GFP Redistribution (AID 450;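 active = compounds whose dose series gives a full or clear partial fitted curve of increased nuclear translocation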; also: potency is read from the fitted curve at half-maximal effect); details: U2OS GR-GFP nuclear translocation, laser cytometry, 2 h
# [5] = target: Glucocorticoid receptor (Homo sapiens) (UniProt P04150); assay: GR-EFC Redistribution (AID 451; calls by dose curve; also: potency is read from the fitted curve at half-maximal effect); details: CHO-K1 GR-EFC translocation, beta-gal luminescence, 2 h
# Summary of the method: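 CHO-K1 cells expressing nuclear EA and GR-ED fragments of b-gal; compounds titrated up to 46 uM final, 2 h at 37 C. GR nuclear translocation read as complemented b-gal luminescence after 1 h RT detection.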
# [6] = target: Mitogen-activated protein kinase 10 (Mus musculus) (UniProt Q61831); assay: JNK3 AlphaScreen Assay (AID 530); details: JNK3 lysate, c-Jun phosphorylation; series mostly up to 57.1 µM;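 also: kinase came from lysate of stimulated human HepG2 cells; signal reports phosphorylation of biotinylated GST-cJun 1-79 at Ser73 with 10 µM ATP; % is scaled to controls: 0 for no effect and ±100 for the full control effect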
# Summary of the method: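 Pre-activated (IL-1β/TNFα) JNK3 in HepG2 lysates phosphorylates biotin-GST-cJun(1-79), 10 uM ATP; anti-phospho-cJun(Ser73) AlphaScreen read at room temperature, pH 7.6 Tris buffer. Compounds pre-incubated 15 min as titrations.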
# [7] = target: 3',5'-cyclic-AMP phosphodiesterase 4B (Homo sapiens) (UniProt Q07343); assay: qHTS Assay for Inhibitors of PDE-IV (AID 607; active = well fitted activation curve with a large enough effect in the main read-out, with a control signal flat, not every such curve was filed as active; also: % of control where 0% means no effect); details: HEK293 ACTOne CNG channel cells, membrane potential fluorescence; series mostly up to 22.9 µM
# Summary of the method: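 Live HEK293 cells with a modified cyclic nucleotide-gated (CNG) channel report intracellular cAMP via membrane-potential dye fluorescence (ex 535/em 590 nm). Endogenous PDE-IV was targeted. Compounds were tested at up to 22.9 uM final; RO 20-1724 100 uM served as control.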
# [8] = qHTS Assay for Lipid Storage Modulators (AID 1519; calls by dose curve); details: Drosophila S3 cells, BODIPY lipid droplet/cell ratio, laser cytometry, cells loaded with oleic acid
# Summary of the method: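 Cells seeded at 5,000 per well were treated with compounds over a concentration series and loaded with oleic acid (400 uM, as added). Lipid droplet fluorescence (488 nm excitation, 500-530 nm channel) was read by laser-scanning cytometry and normalized to 20 uM Triacsin C.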
# [9] = target: Ubiquitin carboxyl-terminal hydrolase 1 (Homo sapiens) (UniProt O94782); assay: Inhibitors of USP1/UAF1: Pilot qHTS (AID 504865; active = well fitted curve in the direction sought with a large enough effect; an effect the other way counts as inactive or inconclusive;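 also: rhodamine fluorescence freed from ubiquitin-rhodamine substrate followed over time; top concentration of the series differs between compounds; % is scaled to controls: 0 for no effect and ±100 for the full control effect; nearly all actives have a fitted effect of over 35% in size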); details: purified USP1/UAF1, Ub-rhodamine cleavage fluorescence; series mostly up to 114 µM
# Summary of the method: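 USP1/UAF1 complex at 1 nM preincubated 15 min at room temperature with compound, then Ub-Rho substrate added at 150 nM final. Fluorescence (480/540 nm) read kinetically in 50 mM HEPES pH 7.8, 0.5 mM EDTA, 1 mM TCEP, 0.1 mg/ml BSA, 0.01% Tween-20.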
# [10] = target: DNA dC->dU-editing enzyme APOBEC-3G (Homo sapiens) (UniProt Q9HC16); assay: qHTS for inhibitors of Vif-A3G interactions: Validation (AID 588379; active = well fitted curve in the direction sought with a large enough effect; an effect the other way counts as inactive or inconclusive; also: 0% is about no effect); details: Vif-A3G protein interaction assay; series mostly up to 46.1 µM
# Summary of the method: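 HeLa cells stably expressing Vif and A3G-eYFP, 700 cells/well, incubated overnight at 37 deg C, then exposed to compound overnight at 37 deg C. Inhibition of Vif-mediated degradation read as increased yellow fluorescence (Ex 488/Em 500-530) by laser-scanning cytometry.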
# [11] = system: Zika virus NS2B-NS3 protease; assay: Primary screen GU AMC qHTS for Zika virus inhibitors (AID 1347154; active = well fitted curve in the direction sought with a large enough effect; an effect the other way counts as inactive or inconclusive;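 also: 0% = no-inhibitor control and -100% = no-enzyme control; nearly all actives have a fitted effect of over 70% in size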); details: Zika NS2B-NS3 unlinked protease, AMC fluorogenic substrate; series mostly up to 54.1 µM
# Summary of the method: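 Unlinked Zika NS2B hydrophilic domain–NS3 protease complex at 25 nM in 10 mM Tris-HCl pH 8.0, 0.01% Tween 20, with an AMC peptide substrate. Fluorescence change (340/450 nm) over 15 min at room temperature, normalized to controls, fitted to 4-parameter Hill.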
# [12] = target: Rap guanine nucleotide exchange factor 4 (Homo sapiens) (UniProt Q8WZA2); assay: Confirmatory qHTS for antagonist of cAMP-regulated guanine nucleotide exchange factor 4 (EPAC2) (AID 1645885; active = well fitted curve in the direction sought with a large enough effect; an effect the other way counts as inactive or inconclusive; also: potency is read from the fitted curve at half-maximal effect; nearly all actives have a fitted effect of over 25% in size); details: EPAC2 Rap1B-BODIPY-GDP exchange fluorescence, biochemical; series mostly up to 114 µM
# Rap guanine nucleotide exchange factor 4 (Homo sapiens), sequence (Q8WZA2 whole entry, looked up): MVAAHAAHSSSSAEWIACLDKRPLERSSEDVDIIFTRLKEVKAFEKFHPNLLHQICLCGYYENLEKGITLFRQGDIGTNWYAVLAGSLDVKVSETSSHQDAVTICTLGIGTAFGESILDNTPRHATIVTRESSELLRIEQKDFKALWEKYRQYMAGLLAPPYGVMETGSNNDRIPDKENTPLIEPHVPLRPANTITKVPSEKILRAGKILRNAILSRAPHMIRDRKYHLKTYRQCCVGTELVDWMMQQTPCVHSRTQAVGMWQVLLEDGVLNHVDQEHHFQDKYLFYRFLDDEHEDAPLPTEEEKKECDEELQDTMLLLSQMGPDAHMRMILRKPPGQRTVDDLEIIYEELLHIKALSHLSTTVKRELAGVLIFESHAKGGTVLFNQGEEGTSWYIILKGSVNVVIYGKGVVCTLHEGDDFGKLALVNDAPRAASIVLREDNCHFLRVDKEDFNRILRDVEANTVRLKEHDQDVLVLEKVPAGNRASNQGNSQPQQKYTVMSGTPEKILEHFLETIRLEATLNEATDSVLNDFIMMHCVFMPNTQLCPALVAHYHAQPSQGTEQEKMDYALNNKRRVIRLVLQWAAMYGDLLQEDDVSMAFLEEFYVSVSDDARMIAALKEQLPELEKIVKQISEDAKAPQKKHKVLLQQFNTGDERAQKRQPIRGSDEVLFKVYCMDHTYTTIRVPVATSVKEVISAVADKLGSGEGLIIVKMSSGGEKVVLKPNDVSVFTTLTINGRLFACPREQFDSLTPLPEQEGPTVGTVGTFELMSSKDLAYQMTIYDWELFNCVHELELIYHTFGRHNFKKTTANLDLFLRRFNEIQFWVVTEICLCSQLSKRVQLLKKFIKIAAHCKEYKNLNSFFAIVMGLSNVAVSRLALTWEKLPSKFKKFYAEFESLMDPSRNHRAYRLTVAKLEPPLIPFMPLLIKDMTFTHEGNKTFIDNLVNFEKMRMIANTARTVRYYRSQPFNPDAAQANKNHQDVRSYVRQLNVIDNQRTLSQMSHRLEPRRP
# Glucocorticoid receptor (Homo sapiens), sequence (P04150 whole entry, looked up, the tested form may be a part): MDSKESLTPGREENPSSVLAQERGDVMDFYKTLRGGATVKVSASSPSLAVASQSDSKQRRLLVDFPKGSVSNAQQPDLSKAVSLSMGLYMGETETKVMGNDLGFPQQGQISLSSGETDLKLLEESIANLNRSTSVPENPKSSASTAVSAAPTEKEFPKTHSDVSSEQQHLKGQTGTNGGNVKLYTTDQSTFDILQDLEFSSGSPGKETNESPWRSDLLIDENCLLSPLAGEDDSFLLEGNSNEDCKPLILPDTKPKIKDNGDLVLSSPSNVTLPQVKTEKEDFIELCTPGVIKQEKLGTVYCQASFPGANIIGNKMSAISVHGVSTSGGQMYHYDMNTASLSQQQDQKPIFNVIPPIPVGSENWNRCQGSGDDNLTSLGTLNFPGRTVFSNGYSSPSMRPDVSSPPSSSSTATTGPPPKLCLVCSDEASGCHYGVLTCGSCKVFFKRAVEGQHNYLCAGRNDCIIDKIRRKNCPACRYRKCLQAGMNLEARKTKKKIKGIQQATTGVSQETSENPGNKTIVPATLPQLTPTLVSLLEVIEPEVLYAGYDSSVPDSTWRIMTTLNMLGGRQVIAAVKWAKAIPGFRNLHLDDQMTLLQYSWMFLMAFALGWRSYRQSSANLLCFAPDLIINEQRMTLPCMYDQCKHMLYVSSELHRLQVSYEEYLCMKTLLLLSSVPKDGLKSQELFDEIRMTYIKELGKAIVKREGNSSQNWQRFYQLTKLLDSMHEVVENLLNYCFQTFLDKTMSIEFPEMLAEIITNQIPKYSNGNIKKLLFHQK
# 3',5'-cyclic-AMP phosphodiesterase 4B (Homo sapiens), sequence (Q07343 whole entry, looked up): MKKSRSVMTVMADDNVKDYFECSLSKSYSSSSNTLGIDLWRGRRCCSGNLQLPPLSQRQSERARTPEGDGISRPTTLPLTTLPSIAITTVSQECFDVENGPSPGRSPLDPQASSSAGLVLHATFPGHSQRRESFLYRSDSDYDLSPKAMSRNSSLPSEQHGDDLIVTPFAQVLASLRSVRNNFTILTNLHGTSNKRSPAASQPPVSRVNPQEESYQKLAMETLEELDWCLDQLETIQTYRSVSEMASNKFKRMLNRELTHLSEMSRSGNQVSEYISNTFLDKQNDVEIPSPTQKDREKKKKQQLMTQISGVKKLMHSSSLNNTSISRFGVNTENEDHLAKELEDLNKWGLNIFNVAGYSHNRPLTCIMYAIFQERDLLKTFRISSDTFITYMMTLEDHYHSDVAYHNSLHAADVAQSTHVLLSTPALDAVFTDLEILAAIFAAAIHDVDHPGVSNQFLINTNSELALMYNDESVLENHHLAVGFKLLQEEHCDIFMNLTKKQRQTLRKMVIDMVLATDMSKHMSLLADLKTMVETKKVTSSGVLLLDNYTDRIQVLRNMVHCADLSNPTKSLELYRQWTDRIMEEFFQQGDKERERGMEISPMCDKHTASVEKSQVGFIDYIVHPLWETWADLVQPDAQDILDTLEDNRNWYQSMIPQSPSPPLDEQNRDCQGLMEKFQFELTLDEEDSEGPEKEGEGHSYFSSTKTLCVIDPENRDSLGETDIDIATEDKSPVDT
# Ubiquitin carboxyl-terminal hydrolase 1 (Homo sapiens), sequence (O94782 whole entry, looked up): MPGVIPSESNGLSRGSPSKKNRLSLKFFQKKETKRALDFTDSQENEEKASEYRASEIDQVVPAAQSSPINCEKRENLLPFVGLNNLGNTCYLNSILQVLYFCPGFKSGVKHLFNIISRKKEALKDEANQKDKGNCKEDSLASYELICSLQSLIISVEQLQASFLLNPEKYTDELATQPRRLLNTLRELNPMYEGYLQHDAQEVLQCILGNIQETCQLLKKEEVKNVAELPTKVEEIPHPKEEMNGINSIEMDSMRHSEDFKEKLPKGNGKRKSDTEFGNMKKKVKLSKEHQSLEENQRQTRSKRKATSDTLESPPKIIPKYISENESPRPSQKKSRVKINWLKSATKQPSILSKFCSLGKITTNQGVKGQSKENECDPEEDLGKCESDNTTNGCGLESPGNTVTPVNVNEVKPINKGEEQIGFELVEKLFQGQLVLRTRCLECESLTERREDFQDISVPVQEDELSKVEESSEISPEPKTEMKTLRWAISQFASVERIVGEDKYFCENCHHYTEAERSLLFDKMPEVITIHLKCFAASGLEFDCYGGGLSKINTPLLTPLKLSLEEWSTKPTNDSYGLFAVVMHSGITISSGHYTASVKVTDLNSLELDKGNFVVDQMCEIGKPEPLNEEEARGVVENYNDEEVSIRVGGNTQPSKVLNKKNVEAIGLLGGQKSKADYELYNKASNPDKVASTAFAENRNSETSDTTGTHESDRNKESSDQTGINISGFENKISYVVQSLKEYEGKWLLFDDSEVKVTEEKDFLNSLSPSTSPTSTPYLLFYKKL
# DNA dC->dU-editing enzyme APOBEC-3G (Homo sapiens), sequence (Q9HC16 whole entry, looked up): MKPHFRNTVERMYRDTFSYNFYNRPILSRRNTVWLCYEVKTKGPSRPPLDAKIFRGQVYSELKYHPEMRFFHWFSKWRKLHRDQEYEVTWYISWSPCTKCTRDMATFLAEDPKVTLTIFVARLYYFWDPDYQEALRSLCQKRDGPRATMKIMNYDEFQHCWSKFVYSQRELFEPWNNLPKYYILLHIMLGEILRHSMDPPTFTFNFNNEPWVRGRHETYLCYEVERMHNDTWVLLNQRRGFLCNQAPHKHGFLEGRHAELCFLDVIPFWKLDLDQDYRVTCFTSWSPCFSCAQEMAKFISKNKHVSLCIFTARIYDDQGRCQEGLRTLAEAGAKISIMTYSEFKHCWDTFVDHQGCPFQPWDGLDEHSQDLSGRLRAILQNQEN
Compound,"activity change, negative = inhibition ([1]; at 17.2 µM (top of the series))","activity change, negative = inhibition ([1]; at 38 µM (top of the series))","activity change, negative = inhibition ([2]; at 17.2 µM (top of the series))","activity change, negative = inhibition ([2]; at 38 µM (top of the series))","activity, negative = inhibition ([3]; at 17.2 µM (top of the series))","activity, negative = inhibition ([3]; at 38 µM (top of the series))",Potency [4],Potency [5],Potency [6],Potency [7],"activity change, negative = inhibition ([8]; at 25.7 µM (top of the series))","activity change, negative = inhibition ([8]; at 57.5 µM (top of the series))",max response ([8]; measured here: cell count channel max response),max response ([8]; measured here: lipid channel max response),Potency [9],Potency [10],Potency [11],Potency [12]
CC(C)NC[C@@H](O)COc1cccc2[nH]ccc12,5.19% (inactive),17% (inactive) and 4.44% (inactive),4% (inactive),1.65% (inactive) and 1.97% (inactive),19% (inactive),12.1% (inactive) and 12.9% (inactive),> 46 µM (inactive) and > 20.6 µM (inactive),> 46 µM (inactive) and > 20.6 µM (inactive),inactive,inactive,0.0529% (inactive),6.23% (inactive),-7.16% and 6.39%,-7.67% and 11.8%,inactive,inactive,inactive,
C/C=C\C[C@@H](C)[C@@H](O)[C@H]1C(=O)N[C@@H](CC)C(=O)N(C)CC(=O)N(C)[C@@H](CC(C)C)C(=O)N[C@@H](C(C)C)C(=O)N(C)[C@@H](CC(C)C)C(=O)N[C@@H](C)C(=O)N[C@H](C)C(=O)N(C)[C@@H](CC(C)C)C(=O)N(C)[C@@H](CC(C)C)C(=O)N(C)[C@@H](C(C)C)C(=O)N1C,,,,,,,,,inactive,,,,,,,,inactive,24.8 µM (active)
